Here are results for 60 compounds from the antibiotic and cytotoxicity screens of Wong et al. (2023).

Among all 39,000 compounds or so, about 1,500 (3.8%) were called active. Shown is part of a subset that was picked to be rich in actives.

For the assay, the system named is HSkMC (human skeletal muscle cells). The experiment in a line: cytotoxicity call (relative viability < 0.9). The settings on record: 10 µM.
On to `Cc1noc(C)c1NC(=O)Nc1ccc2c(c1)C(=O)N([C@@H](C)CO)C[C@@H](C)[C@@H](CN(C)C(=O)C1CCCCC1)OCCCC[C@H](C)O2`, for which the cytotoxicity call was “inactive”.

`C[C@@H]1CN([C@H](C)CO)C(=O)Cc2cc(NC(=O)Nc3ccc(C(F)(F)F)cc3)ccc2O[C@H]1CN(C)Cc1ccc2c(c1)OCO2`: the cytotoxicity call is “inactive”.

In the case of `COc1ccc(S(=O)(=O)Nc2cccc3c2O[C@@H](CN(C)S(=O)(=O)c2cccs2)[C@@H](C)CN([C@@H](C)CO)C3=O)cc1`, the cytotoxicity call is “inactive”.

Take `Cc1ccc(S(=O)(=O)Nc2ccc3c(c2)C(=O)N([C@@H](C)CO)C[C@@H](C)[C@@H](CN(C)S(=O)(=O)c2ccc(C)cc2)OCCCC[C@H](C)O3)cc1`: the cytotoxicity call was “inactive”.

Take `C[C@H]1CN([C@@H](C)CO)C(=O)c2cc(NS(=O)(=O)c3ccccc3)ccc2O[C@@H]1CN(C)Cc1ccc(Oc2ccccc2)cc1`: the cytotoxicity call was “inactive”.

In the case of `C[C@H]1CCCCO[C@@H](CN(C)Cc2ccc(C(F)(F)F)cc2)[C@@H](C)CN([C@@H](C)CO)C(=O)c2cc(NC(=O)NC3CCCCC3)ccc2O1`, the cytotoxicity call is “active”.

Regarding `C[C@@H]1CN([C@@H](C)CO)C(=O)c2cccc(NC(=O)Nc3ccc(C(F)(F)F)cc3)c2O[C@@H]1CN(C)C(=O)Nc1cccc2ccccc12`, the cytotoxicity call was “active”.

In the case of `Cc1noc(C)c1S(=O)(=O)N(C)C[C@@H]1Oc2ccc(NC(=O)Cc3cn(C)c4ccccc34)cc2CC(=O)N([C@@H](C)CO)C[C@H]1C`, the cytotoxicity call is “inactive”.

As for `C[C@@H]1CN([C@H](C)CO)C(=O)c2cccc(NC(=O)c3nc4ccccc4s3)c2O[C@@H]1CN(C)C(=O)Nc1cccc2ccccc12`, the cytotoxicity call was “inactive”.

Consider `C[C@@H]1CN([C@@H](C)CO)C(=O)c2cc(NC(=O)Nc3ccccc3)ccc2O[C@H]1CN(C)C(=O)Nc1ccc(C(F)(F)F)cc1`, for which the cytotoxicity call was “inactive”.

Consider `C[C@H](O)C#Cc1cnc2c(c1)C(=O)N([C@@H](C)CO)C[C@H](C)[C@H](CN(C)C(=O)CN1CCOCC1)O2`, for which the cytotoxicity call is “inactive”.

As to `CN1C(=O)c2cc(NC(=O)C3CCOCC3)ccc2OC[C@H]2O[C@H](CC(=O)NCc3ccc4c(c3)OCO4)CC[C@H]21`, the cytotoxicity call is “inactive”.

As to `C[C@@H]1CN([C@@H](C)CO)S(=O)(=O)c2ccc(C#Cc3ccc(F)cc3)cc2O[C@@H]1CN(C)S(C)(=O)=O`, the cytotoxicity call is “inactive”.

`O=C(C1=C[C@H](c2coc3ccccc3c2=O)C[C@H](OCCCCO)O1)N1CCN(Cc2ccc3c(c2)OCO3)CC1`: the cytotoxicity call was “inactive”.

Regarding `CCS(=O)(=O)Nc1ccc2c(c1)C(=O)N(C)[C@H]1CC[C@@H](CC(=O)NCCCN3CCOCC3)O[C@H]1CO2`, the cytotoxicity call is “inactive”.

Regarding `Cc1noc(C)c1NC(=O)Nc1ccc2c(c1)C(=O)N([C@@H](C)CO)C[C@H](C)[C@@H](CN(C)Cc1ccc(C(F)(F)F)cc1)O2`, the cytotoxicity call was “inactive”.

With `C[C@@H]1CCCCO[C@@H](CN(C)Cc2ccc(Cl)c(Cl)c2)[C@H](C)CN([C@@H](C)CO)C(=O)c2cc(NS(=O)(=O)c3ccc(F)cc3)ccc2O1`, the cytotoxicity call was “active”.

Regarding `C[C@H](CO)N1C[C@H](C)[C@@H](CN(C)S(=O)(=O)c2ccc(F)cc2)Oc2ccc(NC(=O)C3CC3)cc2CC1=O`, the cytotoxicity call is “inactive”.

With `CS(=O)(=O)[C@H]1CCNC1`, the cytotoxicity call was “inactive”.

On to `COc1ccc(CCN2C(=O)[C@@]3(c4ccc([N+](=O)[O-])cc4)CC(=O)N(CC45CC6CC(CC(C6)C4)C5)[C@@H]3c3ccc(CO)cc32)cc1`, for which the cytotoxicity call is “inactive”.

On to `COc1ccc(CN(C)C[C@@H]2OCCCC[C@@H](C)Oc3ccc(NC(=O)c4ccccc4)cc3C(=O)N([C@@H](C)CO)C[C@@H]2C)cc1`, for which the cytotoxicity call was “inactive”.

Consider `COC1CC(OC2C(C)OC(OC3C(C)=CCC4CC(CC5(C=CC(C)C(C6CCCCC6)O5)O4)OC(=O)C4C=C(C)C(O)C5OCC(=CC=CC3C)C45O)CC2OC)OC(C)C1O` (stereo not given), for which the cytotoxicity call is “inactive”.

Consider `C[C@@H]1CCCCO[C@H](CN(C)Cc2ccc3c(c2)OCO3)[C@H](C)CN([C@@H](C)CO)C(=O)c2cc(NC(=O)Nc3cccc4ccccc34)ccc2O1`, for which the cytotoxicity call is “active”.

As for `COc1ccc2c3c([nH]c2c1)[C@H](CO)N(C[C@]13CCN(CC1)C(=O)Nc1ccccc1)C(=O)Nc1ccc(cc1)F`, the cytotoxicity call was “inactive”.

As for `N[C@@H]1CC[C@@H](CCn2cc(-c3cccc(F)c3)nn2)O[C@H]1CO`, the cytotoxicity call was “inactive”.

As for `O=S1(=O)CCC(O)CC1`, the cytotoxicity call is “inactive”.

Consider `CC(C)NC(=O)N(C)C[C@@H]1OCCCC[C@H](C)Oc2ccc(NC(=O)Nc3ccc(C(F)(F)F)cc3)cc2C(=O)N([C@@H](C)CO)C[C@@H]1C`, for which the cytotoxicity call was “active”.

On to `Cc1ccc(S(=O)(=O)Nc2ccc3c(c2)C(=O)N([C@H](C)CO)C[C@H](C)[C@@H](CN(C)C(=O)Nc2c(C)noc2C)OCCCC[C@H](C)O3)cc1`, for which the cytotoxicity call was “inactive”.

In the case of `COc1ccc(CCN(C)CCCOc2ccc(S(=O)(=O)c3[nH]c4ccccc4c3C(C)C)cc2)cc1OC`, the cytotoxicity call is “active”.

Take `C[C@H]1CN([C@@H](C)CO)C(=O)c2cccc(NS(=O)(=O)c3cn(C)cn3)c2O[C@H]1CN(C)S(=O)(=O)c1cccs1`: the cytotoxicity call was “inactive”.

Turning to `O=C(C[C@H]1C[C@H]2c3cc(NS(=O)(=O)c4ccc(F)cc4)ccc3O[C@H]2[C@H](CO)O1)NCc1ccc(Oc2ccccc2)cc1`, the cytotoxicity call was “inactive”.

As for `CC(/C=C/C(=O)NO)=C\c1ccccc1OCc1cn(C[C@@H]2CCCN2S(=O)(=O)c2ccc(C)cc2)nn1`, the cytotoxicity call was “inactive”.

Regarding `COc1ccccc1CN(C)C[C@@H]1OCc2ccccc2-c2c(n(C)c3ccccc23)C(=O)N([C@@H](C)CO)C[C@@H]1C`, the cytotoxicity call was “inactive”.

`CCS(=O)(=O)Nc1ccc2c(c1)C(=O)N(C)[C@@H]1CC[C@H](CC(=O)N[C@H]3CCN(Cc4ccccc4)C3)O[C@H]1CO2`: the cytotoxicity call is “inactive”.

As for `C[C@@H]1CN([C@@H](C)CO)C(=O)c2cccc(NC(=O)Nc3ccc4c(c3)OCO4)c2O[C@@H]1CN(C)Cc1ccc(-c2ccccc2)cc1`, the cytotoxicity call was “active”.

Take `C[C@@H]1CN([C@H](C)CO)C(=O)c2cccc(NC(=O)Nc3cccc4ccccc34)c2O[C@H]1CN(C)C(=O)Nc1cccc2ccccc12`: the cytotoxicity call is “active”.

Consider `COc1ccc([Si](C)(C)[C@@H]2[C@@H](CCO)O[C@]3(C(=O)N(Cc4ccccc4)c4ccc(N(C=O)c5ccccc5)cc43)[C@H]2C)cc1`, for which the cytotoxicity call is “inactive”.

As to `C[C@@H]1CN([C@H](C)CO)C(=O)c2cccc(NC(=O)Nc3cccc4ccccc34)c2O[C@@H]1CN(C)C(=O)Nc1ccc(F)cc1`, the cytotoxicity call is “active”.

Turning to `C[C@@H]1CN([C@@H](C)CO)S(=O)(=O)c2ccc(C#CCN(C)C)cc2O[C@@H]1CN(C)Cc1ccncc1`, the cytotoxicity call is “inactive”.

For the compound `COc1ccc(S(=O)(=O)Nc2ccc3c(c2)C(=O)N([C@@H](C)CO)C[C@H](C)[C@@H](CN(C)C(=O)Nc2c(C)noc2C)OCCCC[C@@H](C)O3)cc1`, the cytotoxicity call is “inactive”.

Turning to `CC(C)NC(=O)Nc1ccc2c(c1)C(=O)N([C@H](C)CO)C[C@@H](C)[C@@H](CN(C)C(=O)NC1CCCCC1)O2`, the cytotoxicity call was “inactive”.

As to `COc1cccc(S(=O)(=O)N[C@@H]2C=C[C@@H](CC(=O)NC3CCC3)O[C@H]2CO)c1`, the cytotoxicity call was “inactive”.

For the compound `CSCC[C@H](NC(=O)[C@@H](N)Cc1c[nH]c2ccccc12)C(=O)N[C@@H](CC(=O)O)C(=O)N[C@@H](Cc1ccccc1)C(N)=O`, the cytotoxicity call is “inactive”.

For `C[C@H]1CCCCO[C@@H](CN(C)S(C)(=O)=O)[C@@H](C)CN([C@@H](C)CO)C(=O)c2cc(N(C)C)ccc2O1`, the cytotoxicity call is “inactive”.

For the compound `CN1CCN(C(=O)[C@@H]2[C@@H](CO)[C@@H]3Cn4c(cccc4=O)[C@H]2N3S(=O)(=O)c2ccccc2F)CC1`, the cytotoxicity call was “inactive”.

As for `COc1ccc(S(=O)(=O)N(C)C[C@H]2Oc3ccc(N(C)C)cc3C(=O)N([C@@H](C)CO)C[C@@H]2C)cc1`, the cytotoxicity call was “inactive”.

Turning to `COC(=O)c1cc(S(C)(=O)=O)ccc1OC`, the cytotoxicity call is “inactive”.

For the compound `C[C@H]1CN([C@@H](C)CO)C(=O)c2cccc(NC(=O)Nc3cccc4ccccc34)c2O[C@@H]1CN(C)C(=O)NC1CCCCC1`, the cytotoxicity call was “inactive”.

On to `CNC(=O)C[C@@H]1CC[C@@H]2[C@H](COC[C@H](O)CN2C(=O)Nc2cccc(OC)c2)O1`, for which the cytotoxicity call is “inactive”.

Take `C[C@H](CO)N1C[C@H](C)[C@@H](CN(C)C(=O)CCN2CCCCC2)Oc2ncc(C#Cc3ccccn3)cc2C1=O`: the cytotoxicity call was “inactive”.

As for `O=C(Nc1ccc(C(F)(F)F)cc1)Nc1ccc2c(c1)[C@H]1C[C@@H](CC(=O)N3CCc4ccccc4C3)O[C@H](CO)[C@H]1O2`, the cytotoxicity call was “inactive”.

Take `C[C@@H]1CCCCO[C@H](CN(C)C(=O)Cc2ccccc2)[C@H](C)CN([C@@H](C)CO)C(=O)c2cc(NC(=O)Nc3ccccc3)ccc2O1`: the cytotoxicity call was “inactive”.

In the case of `C[C@H](CO)N1C[C@H](C)[C@@H](CN(C)Cc2ccc(Cl)c(Cl)c2)OCCCC[C@H](C)Oc2ccc(NC(=O)Nc3ccc4c(c3)OCO4)cc2C1=O`, the cytotoxicity call was “active”.

With `COc1ccc(CN(C)C[C@@H]2Oc3ccc(NC(=O)Nc4cccc5ccccc45)cc3CC(=O)N([C@@H](C)CO)C[C@@H]2C)cc1`, the cytotoxicity call was “active”.

On to `COc1ccccc1C#Cc1ccc2c(c1)O[C@@H](CN(C)Cc1cncnc1)[C@H](C)CN([C@@H](C)CO)S2(=O)=O`, for which the cytotoxicity call is “active”.

Regarding `C[C@@H]1CN([C@H](C)CO)C(=O)c2cc(NC(=O)Nc3ccccc3)ccc2O[C@H]1CN(C)S(=O)(=O)c1cn(C)cn1`, the cytotoxicity call is “inactive”.

With `C[C@H](CO)N1C[C@H](C)[C@@H](CN(C)Cc2ccc(C(F)(F)F)cc2)Oc2c(NC(=O)Nc3ccccc3)cccc2C1=O`, the cytotoxicity call was “inactive”.

`CC(C)(C)[S@@](=O)N1Cc2cc(C(=O)NCc3ccc4c(c3)OCO4)nc(CCNS(=O)(=O)c3ccccc3)c2[C@H]1CCO`: the cytotoxicity call is “inactive”.

Take `C[C@H](CO)N1C[C@H](C)[C@@H](CN(C)Cc2ccc(Cl)c(Cl)c2)Oc2ccc(NS(=O)(=O)c3ccc(F)cc3)cc2C1=O`: the cytotoxicity call was “inactive”.

With `COc1ccc(NC(=O)N2CCCCN3[C@H](CN(C)C(C)=O)[C@H](c4ccc(C#Cc5ccccc5)cc4)[C@@H]3C2)cc1`, the cytotoxicity call was “active”.
